Test results taken from PubChem BioAssay.
Calls of active or inactive are those of the source.

How the values were obtained:
[1] = system: Plasmodium falciparum Sir2 (PF13_0152, Sir2A); assay: pfSir2 binders on small-molecule microarrays, primary screen, biochemical, small-molecule microarray, 635 nm fluorescence (AID 1098); settings: small-molecule microarray binding, fluorescence 635 nm; higher = more signal;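 further: score merges spot fluorescence intensity with its signal-to-noise ratio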
[2] = small-molecule microarray binders of probe aDKK1, primary screen, biochemical, biotinylated probe, 635/667 nm fluorescence (AID 1099); settings: higher = more signal;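 further: score merges 667nm spot fluorescence with signal to noise across triplicate slides; reference of the scale not given here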
[3] = small-molecule microarray binders of probe aCHRDL2, primary screen, biochemical, biotinylated probe, 635/667 nm fluorescence (AID 1100); settings: higher = more signal
[4] = splicing luciferase reporter signal modulators, primary screen, spliceosome inhibition project, cell-based, HEK293, splice +/- reporter (AID 1101); settings: luminescence, 24 h, higher = more signal, called active from +8 up or from −8 down;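 further: HEK293 cells carrying a splicing-competent luciferase reporter gene; test concentration not given here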
[5] = target: Fibroblast growth factor 10 (Homo sapiens) (UniProt O15520); assay: FGF10 binders on small-molecule microarrays, primary screen, biochemical, small-molecule microarray, 635 nm fluorescence (AID 1102); settings: FGF10 binding, fluorescence 635 nm, higher = more signal
Sequence of Fibroblast growth factor 10 (Homo sapiens) (O15520 whole entry, looked up): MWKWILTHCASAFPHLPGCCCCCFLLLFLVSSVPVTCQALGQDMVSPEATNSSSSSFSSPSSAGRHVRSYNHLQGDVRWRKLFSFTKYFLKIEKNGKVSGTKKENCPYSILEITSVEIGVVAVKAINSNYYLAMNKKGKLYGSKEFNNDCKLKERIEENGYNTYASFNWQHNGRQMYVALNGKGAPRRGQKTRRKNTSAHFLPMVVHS

[6] = system: glycogen synthase kinase-3 (GSK3A per assay name; protocol says GSK3B); assay: GSK3 binders on small-molecule microarrays, primary screen, biochemical, small-molecule microarray, 635 nm fluorescence, GSK3A (AID 1103); settings: small-molecule microarray binding, fluorescence 635 nm; higher = more signal; further: the record names both GSK3A and GSK3B
[7] = target: Epidermal growth factor receptor (Homo sapiens) (UniProt P00533); assay: EGFR binders on small-molecule microarrays, primary screen, biochemical, small-molecule microarray, 635 nm fluorescence (AID 1104); settings: EGFR binding, higher = more signal;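 further: score merges 667 nm emission intensity with spot signal to noise over triplicate slides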
Sequence of Epidermal growth factor receptor (Homo sapiens) (P00533 whole entry, looked up): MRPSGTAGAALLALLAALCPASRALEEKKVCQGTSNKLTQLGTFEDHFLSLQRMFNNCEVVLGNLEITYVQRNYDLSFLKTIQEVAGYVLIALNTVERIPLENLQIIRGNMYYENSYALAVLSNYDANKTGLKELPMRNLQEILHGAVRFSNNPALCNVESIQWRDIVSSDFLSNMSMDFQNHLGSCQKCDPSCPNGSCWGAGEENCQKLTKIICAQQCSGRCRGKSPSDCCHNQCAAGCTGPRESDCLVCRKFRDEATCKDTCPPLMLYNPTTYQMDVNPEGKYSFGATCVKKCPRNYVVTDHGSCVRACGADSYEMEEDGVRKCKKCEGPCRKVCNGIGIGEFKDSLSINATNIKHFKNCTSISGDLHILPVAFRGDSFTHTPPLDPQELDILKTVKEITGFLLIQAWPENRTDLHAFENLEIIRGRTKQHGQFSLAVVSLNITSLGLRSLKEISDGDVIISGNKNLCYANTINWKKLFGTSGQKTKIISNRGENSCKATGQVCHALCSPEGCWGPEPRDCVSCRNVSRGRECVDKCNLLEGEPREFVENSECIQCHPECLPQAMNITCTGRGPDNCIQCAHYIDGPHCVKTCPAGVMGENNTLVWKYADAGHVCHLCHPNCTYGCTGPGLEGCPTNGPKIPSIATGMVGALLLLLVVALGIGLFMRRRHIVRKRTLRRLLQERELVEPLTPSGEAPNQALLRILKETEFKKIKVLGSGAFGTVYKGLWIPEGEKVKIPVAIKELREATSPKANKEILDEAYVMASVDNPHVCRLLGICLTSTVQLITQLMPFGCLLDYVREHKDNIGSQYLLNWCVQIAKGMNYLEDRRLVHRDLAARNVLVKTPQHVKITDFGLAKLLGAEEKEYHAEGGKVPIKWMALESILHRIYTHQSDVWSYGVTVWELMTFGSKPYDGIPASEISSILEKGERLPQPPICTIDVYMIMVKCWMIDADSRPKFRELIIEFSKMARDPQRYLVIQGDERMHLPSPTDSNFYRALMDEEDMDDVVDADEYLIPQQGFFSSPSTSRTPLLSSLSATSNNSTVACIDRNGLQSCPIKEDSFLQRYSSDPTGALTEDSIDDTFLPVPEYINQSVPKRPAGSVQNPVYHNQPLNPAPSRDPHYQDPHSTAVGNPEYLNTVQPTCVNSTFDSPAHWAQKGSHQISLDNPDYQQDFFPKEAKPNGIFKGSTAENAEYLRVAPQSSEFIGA

[8] = target: Follistatin-related protein 3 (Homo sapiens) (UniProt O95633); assay: FSTL3 binders on small-molecule microarrays, primary screen, biochemical, small-molecule microarray, 635 nm fluorescence (AID 1105); settings: FSTL3 binding, higher = more signal;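 further: score merges emission near 667 nm and signal to noise per printed spot across three slides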
Sequence of Follistatin-related protein 3 (Homo sapiens) (O95633 whole entry, looked up): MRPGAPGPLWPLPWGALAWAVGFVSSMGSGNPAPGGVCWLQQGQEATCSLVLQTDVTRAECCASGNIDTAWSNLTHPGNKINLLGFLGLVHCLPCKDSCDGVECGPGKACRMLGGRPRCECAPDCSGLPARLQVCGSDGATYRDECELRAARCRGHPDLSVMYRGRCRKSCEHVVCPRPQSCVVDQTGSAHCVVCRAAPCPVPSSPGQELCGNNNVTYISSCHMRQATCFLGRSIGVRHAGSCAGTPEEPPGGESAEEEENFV

[9] = target: Dickkopf-related protein 1 (Homo sapiens) (UniProt O94907); assay: DKK1 binders on small-molecule microarrays, primary screen, biochemical, small-molecule microarray, 635 nm fluorescence scan (AID 1106); settings: DKK1 binding, higher = more signal;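 further: score merges emission near 667 nm with signal to noise over three replicate slides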
Sequence of Dickkopf-related protein 1 (Homo sapiens) (O94907 whole entry, looked up): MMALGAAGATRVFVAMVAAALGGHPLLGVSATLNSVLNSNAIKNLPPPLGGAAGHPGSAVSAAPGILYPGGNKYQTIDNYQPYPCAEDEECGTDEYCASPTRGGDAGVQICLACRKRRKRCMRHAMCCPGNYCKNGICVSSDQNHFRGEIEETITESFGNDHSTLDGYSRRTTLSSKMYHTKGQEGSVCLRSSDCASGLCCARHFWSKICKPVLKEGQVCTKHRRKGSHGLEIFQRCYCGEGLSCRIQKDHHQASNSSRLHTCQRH

[10] = system: Inhibin beta A chain (activin A); assay: INHBA (activin A) binders on microarrays, primary screen, biochemical, small-molecule microarray, 635 nm fluorescence scan (AID 1107); settings: small-molecule microarray binding, higher = more signal;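 further: mouse activin A protein probed at 4.33 µg/mL on printed slides; score merges bound-protein fluorescence near 667 nm with spot signal-to-noise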

Structure (SMILES)	composite z-score [1]	composite z-score [2]	composite z-score [3]	z-score [4]	composite z-score [5]	composite z-score [6]	composite z-score [7]	composite z-score [8]	composite z-score [9]	composite z-score [10]
COc1ccc(NC(=O)O[C@H]2[C@H](OC(=O)Nc3ccc4c(c3)OCO4)[C@@H](OC(=O)Nc3ccc4c(c3)OCO4)[C@@H](OC)O[C@@H]2CO)cc1	1.61	0.0898	0.0398	1.27 (inactive)	1.11	1.29	0.0699	0.516	0.0542	0.774
C=C[C@@H](C)[C@H](OC(=O)Nc1ccc(SC)cc1)c1ccc(OCCO)cc1	-0.435	-0.0748	0.626	-1.91 (inactive)	-0.553	-1.14	-0.541	-0.138	-0.773	-0.0131
NCCCCCCNC(=O)[C@@H]1C[C@@H]2C(=O)N3CCC[C@H]3C(=O)N2[C@@H]1c1ccc(O)cc1	1.27	0.0265	0.0978	0.364 (inactive)	1.01	1.3	0.235	0.318	1.02	0.123
C=C1C2CC3C(=C4C(CO[C@@H]4[C@H]4CCCN4S(=O)(=O)c4ccccc4[N+](=O)[O-])C4C(=O)N(C)C(=O)C34)CC2C(=O)N1C (stereo not given in full)	0.201	-0.2	-0.427	0.194 (inactive)	0.475	0.0168	-0.0553	0.157	0.298	0.689
NC(=O)N1C(=O)C2C(C1=O)C1C=C(CCCO)C2C(c2cccs2)N1Cc1cc2c(cc1Br)OCO2 (stereo not given)	0.884	-0.198	0.229	0.701 (inactive)	-0.284	-0.0207	-0.495	-0.289	-0.756	0.975
COc1ccc([Si](C)(C)[C@@H]2[C@@H](CCn3cc([C@H](O)c4ccccc4)nn3)O[C@]3(C(=O)N(Cc4ccc(N5CCOC5=O)cc4)c4ccccc43)[C@H]2C)cc1	0.972	-0.168	-0.528	-0.242 (inactive)	0.953	0.426	0.664	1.02	0.757	0.504
C[C@@H](OCc1ccccc1)C1NC(=O)[C@@]23C(=O)N[C@@H](Cc4ccccc4)C2[C@H](C)[C@@]2(C)O[C@H]2C3/C=C/C/C=C\CNC(=O)CNC1=O (stereo not given in full)	1.4	-0.354	-0.217	0.848 (inactive)	-0.389	-0.764	-0.497	-0.467	-0.166	1.57
COc1ccccc1CN1C(=O)c2ccccc2[C@@H](C(=O)NC(C)C)[C@@H]1c1ccc(CO)cc1	0.567	0.711	0.756	0.011 (inactive)	1.33	1.23	0.754	1.24	0.673	0.93
COC(=O)[C@@]1(Cc2ccc(OC)cc2)[C@H]2c3cc(C(=O)N(C)C)n(CCc4c[nH]c5ccc(O)cc45)c3C[C@H]2CN1C(=O)c1ccccc1	1.06	1.43	0.984	-1.65 (inactive)	0.934	1.12	0.562	1.23	-0.509	1.26
COC(=O)[C@H](Cc1ccccc1)N1CC(/C=C/C2CC2)=C[C@@H]1[C@@H](O)Cc1ccccc1	1.01	0.0175	-0.276	3.96 (inactive)	1.47	0.837	0.688	1.4	1.2	0.142
[N-]=[N+]=Nc1ccccc1C[C@@]1(C(=O)O)N=C(c2ccc(OCCCO)cc2)O[C@@H]1c1ccccc1	1.56	0.609	0.945	-0.282 (inactive)	0.0372	0.0458	-0.423	0.126	-0.829	0.638
C=C(/C=C/CNS(=O)(=O)c1ccc(C)cc1)[C@H](O)[C@H]1CCCN1S(=O)(=O)c1ccccc1[N+](=O)[O-]	0.61	0.0684	0.0163	-0.112 (inactive)	0.582	0.139	0.669	0.998	0.727	0.809
C=CCNC(=O)[C@H]1[C@@H]2C(=O)O[C@@H](c3ccccc3)[C@@H](c3ccccc3)N2[C@@H](c2ccccc2OCCO)[C@]12C(=O)N(C(=O)OCCOC)c1ccc(C#CC3=CCCCC3)cc12	1.39	0.683	0.521	-1.85 (inactive)	0.996	1.22	0.69	1.32	1.11	1.41
C=CC1c2cc(O)c(OC)cc2CCN1Cc1sc2ccccc2c1Cl (stereo not given)	1.29	0.284	1.25	-1.4 (inactive)	0.504	0.112	-0.163	0.847	0.153	1.55
CCCNC(=O)[C@@]1(c2ccc([N+](=O)[O-])cc2)CC(=O)N(C2CCCCC2)[C@@H]1c1ccc(CO)cc1I	1.51	0.57	0.796	-0.68 (inactive)	0.841	0.705	0.297	0.532	0.214	-0.406
C=C(C(=O)CC[C@H](OC(C)=O)c1cccc(OCCO)c1)C(C)C	-0.382	-0.352	-0.115	0.143 (inactive)	-0.924	-1.24	-1.31	-0.835	-1.07	0.0244
COCCOC(=O)N1C(=O)[C@@]2(c3cc(C#Cc4ccc(OC)cc4)ccc31)[C@H](C(=O)N1CCN(c3ncccn3)CC1)[C@H]1C(=O)O[C@H](c3ccccc3)[C@H](c3ccccc3)N1[C@@H]2c1ccccc1OCCO	0.625	-0.0221	0.221	-0.562 (inactive)	0.343	-0.142	0.139	-0.181	-0.163	0.443
COc1ccc([Si](C)(C)[C@@H]2[C@@H](CCO)O[C@]3(C(=O)N(Cc4cccc(N5C(=O)c6cccc7cccc5c67)c4)c4ccccc43)[C@H]2C)cc1	0.187	0.0019	0.466	-0.665 (inactive)	0.454	-0.0664	-0.491	-0.339	-0.411	-0.0335
CC(=O)n1cc(C(O)C2C=CC3C(=O)N(Cc4ccccc4)C(=O)C3N2n2cnnc2)c2ccccc21 (stereo not given)	1.17	-0.0358	0.205	0.108 (inactive)	-0.167	-0.243	-0.0707	0.19	0.12	0.713
C=CCC(OC(C)=O)[C@@H]1[C@@H](N(Cc2ccc(-c3ccccc3)cc2)C(=O)c2cccc3ccccc23)c2cc(OCCCO)ccc2N1C(=O)Cc1ccc2ccccc2c1 (stereo not given in full)	-0.417	0.122	0.425	-0.862 (inactive)	0.0665	-0.202	-0.062	-0.0827	-0.169	0.796
CC(C)N1C(=O)[C@@]2(c3ccc([N+](=O)[O-])cc3)CC(=O)N(C3CCCCC3)[C@@H]2c2ccc(CO)cc21	0.29	-0.227	-0.173	0.403 (inactive)	0.269	0.172	-0.137	0.656	0.501	0.859
[N-]=[N+]=NCc1ccccc1C[C@@]1(C(N)=O)N=C(c2ccc(OCCCO)cc2)O[C@@H]1c1ccccc1CN=[N+]=[N-]	0.448	1.09	0.378	0.515 (inactive)	1.26	0.989	-0.238	0.165	0.0137	0.764
CC(C)CN1C(=O)[C@@]2(c3ccc([N+](=O)[O-])cc3)CC(=O)N(CC34CC5CC(CC(C5)C3)C4)[C@@H]2c2ccc(CO)cc21	0.984	0.185	0.807	-0.668 (inactive)	-1.02	-0.853	-1.72	-1.09	-1.48	0.2
C=C(C(=O)CC[C@H](OC(=O)c1cccnc1)c1cccc(OCCO)c1)C(C)C	1.24	-0.061	0.125	1.76 (inactive)	-0.64	-0.418	-0.792	-1.05	-0.878	1.16
COc1ccc([Si](C)(C)[C@@H]2[C@@H](CC(=O)N3CCC[C@H]3CO)O[C@]3(C(=O)N(Cc4ccc(N5C(=O)c6cccc7cccc5c67)cc4)c4ccccc43)[C@H]2C)cc1	1.56	-0.184	-0.2	-1.11 (inactive)	1.38	1.29	0.564	1.06	0.587	0.231
O=C(O)[C@H]1C[C@H]2C(=O)N3CCC[C@H]3C(=O)N2[C@H]1c1cccc(OCCO)c1	1.6	0.0484	0.0998	-0.184 (inactive)	0.262	0.486	0.0626	0.384	0.884	-0.0254
O=C1NC(=O)C2C1C=CC(C(O)c1cc(C(F)(F)F)cc(C(F)(F)F)c1)N2Nc1ccc(Cl)cc1Cl (stereo not given)	0.314	0.853	0.824	0.916 (inactive)	0.336	-0.514	-0.66	-0.0146	-0.953	0.701
CN(C)CCCCNC(=O)[C@H]1C[C@H]2C(=O)N3CCC[C@H]3C(=O)N2[C@H]1c1ccc(O)cc1	0.0292	-1.21	-0.65	-2.27 (inactive)	-1.51	-0.0328	-0.364	0.398	-0.414	-0.984
CC(C)(C)OC(=O)CC[C@]1(C(=O)NCCN2CCOCC2)N=C(c2ccc(OCCCO)cc2)O[C@H]1c1ccccc1N=[N+]=[N-]	1.63	0.99	1.12	-1.03 (inactive)	0.177	1.17	0.303	0.361	-0.235	1.24
NC(N)=NCc1cn(CCc2c[nH]c3ccccc23)nn1	0.689	0.0191	-0.865	-0.443 (inactive)	0.479	1.18	0.699	1.12	1.6	0.307
